One may read the AC50 as the midpoint of the concentration-response curve, whichever way the signal moves.

This is an account of results in PubChem BioAssay (EPA / NIEHS).

Structures are written as SMILES. Activity calls are given as the source filed them. Rule for the calls: active = hit-call score of the fitted dose curve at least 0.9, where 1 is the maximum; inactive = score below 0.9.

This assay in a line: CCTE_Harrill_HTTr_Apoptosis_MCF7: CCTE's 6-hour Apoptosis Assessment for the High-Throughput Transcriptomics (HTTr) Platform, in MCF-7 cells cultured in DMEM + 10% fetal bovine serum, Harrill Lab (AID 2284011). The text has this: This is a cell-based assay that evaluates apoptosis using high content imaging to evaluate activation of caspase-3/7 using the CellEvent Caspase 3/7 Green detection reagent in 384-well format.One of seven assay components measured from the CCTE_Harrill_HTTr_Apoptosis assay. This was part of a full screening experiment. This is a cell-based assay that evaluates apoptosis in MCF-7 cells cultured in DMEM + 10% fetal bovine serum. High content imaging is used to evaluate activation of caspase-3/7 using the CellEvent Caspase 3/7 Green detection reagent. Measurements are taken at 6 hours after chemical dosing in 384-well format.The assay component endpoint CCTE_Harrill_HTTr_Apoptosis_MCF7 was analyzed with bidirectional fitting relation to DMSO as the negative control and baseline of activity. Using a type of viability reporter, gain-of-signal activity can be used to evaluate activation of caspase-3/7 using the CellEvent Caspase 3/7 Green detection reagent to understand changes in apoptosis. To generalize the intended target to other relatable targets, this assay endpoint is annotated to cell cycle, where the subfamily is apoptosis.
Chemicals were tested in MCF7 cells in an eight point dilution series with a six hour exposure duration.
As to `Cc1cc(=O)[nH]c(=S)[nH]1`, the result was inactive.
Turning to `CC(=O)Oc1ccccc1C(=O)O`, the result was inactive.
As to `CN[C@H]1CC[C@@H](c2ccc(Cl)c(Cl)c2)c2ccc(S(N)(=O)=O)cc21`, the result was inactive.
`COc1cccc2c1C(=O)c1c(O)c3c(c(O)c1C2=O)C[C@@](O)(C(=O)CO)C[C@@H]3O[C@H]1C[C@H](N)[C@H](O)[C@H](C)O1`: the AC50 was 90.8 µM (active).
In the case of `Cc1ccc(C)c(O)c1C`, the result was inactive.
Consider `CNC(=O)[C@H]1O[C@@H](n2cnc3c(NCc4cc(Cl)ccc4OCc4cc(C)no4)ncnc32)[C@H](O)[C@@H]1N`, for which the outcome was inactive.
Regarding `C=CCOC(=O)c1ccccc1C(=O)OCC=C`, the result was inactive.
Regarding `CNCc1cc(F)ccc1Oc1ccc(Cl)c(Cl)c1`, the result was inactive.
On the same count and under the same terms, for `CCCCCCCCCCO` the value was “inactive”; for `Cc1nc(C)nc(N2C[C@@H](C)N(c3ccnc([C@@H](C)O)n3)[C@@H](C)C2)n1`, “inactive”; for `CCCCCC(=O)O`, “inactive”.
Turning to `COCCOC[C@H](CC1(C(=O)NC2CCC(C(=O)O)CC2)CCCC1)C(=O)Oc1ccc2c(c1)CCC2` (stereo not given in full), the result was inactive.
With `CCCCCCCCCCC`, the result was inactive.
Consider `Cc1c(C(=O)O)c(O)cc2c1C(=O)c1c(O)c([C@@H]3O[C@H](CO)[C@@H](O)[C@H](O)[C@H]3O)c(O)c(O)c1C2=O`, for which the result was inactive.
In the case of `NCC1(Cc2noc(=O)[nH]2)CCCCC1`, the outcome was inactive.
Turning to `C[Si]1(C)O[Si](C)(C)O[Si](C)(C)O[Si](C)(C)O1`, the result was inactive.
`CCOC(=O)C(C)(C)Oc1ccc(Cl)cc1`: the result was inactive.
`Cc1ccc(C(C)C)c(O)c1`: the outcome was inactive.
`FC(F)(F)C(F)(F)C(F)(F)C(F)(F)C(F)(F)C(F)(F)CCI`: the result was inactive.
For the compound `CC1(C)CC(N=C=O)CC(C)(CN=C=O)C1` (stereo not given), the outcome was inactive.
As for `CCCCC(CC)COC(=O)CC(C(=O)OCC(CC)CCCC)S(=O)(=O)O` (stereo not given), the result was inactive.
`COc1cc(-c2nc(NC(=O)c3cc4cc(C)cc(C)c4n3CC(=O)O)sc2CCC2CCCCC2)c(OC)cc1Cl`: the outcome was inactive.
For the compound `CCOc1ccc2c(c1)C(C)=CC(C)(C)N2`, the outcome was inactive.
As to `CCCCOC(=O)CCCCCCCCC(=O)OCCCC`, the outcome was inactive.
On the same count and under the same terms, for `CC(=O)OC/C=C(\C)CCC=C(C)C` the value was “inactive”.
`O=C(N[C@@H](Cc1ccccc1)[C@@H](O)C(=O)N1C[C@@H](O)[C@@H](O)C1)c1cc2cc(Cl)ccc2[nH]1`: the outcome was inactive.
Same read-out and setting: under `COC(=O)c1ccc(O)cc1` stands “inactive”; under `COc1cc(S(=O)(=O)O)c(C)cc1N=Nc1c(O)ccc2cc(S(=O)(=O)O)ccc12`, “inactive”.
The same measure, in the same setting: for `O=[N+]([O-])C(CO)(CO)CO` the value was “inactive”.
Same read-out and setting: for `COc1cc(/C=C/C(=O)CC(=O)/C=C/c2ccc(O)c(OC)c2)ccc1O` the value was “inactive”; for `Cc1cccc(Nc2cc(Cl)nc(SCC(=O)O)n2)c1C`, “inactive”; for `Cc1ccc2ncccc2c1`, “inactive”.
For `CC(=O)OCCOCCOCCOC(C)=O`, the result was inactive.
In the case of `Oc1ccc2c(c1)OC[C@@H](N1CCC(O)(c3ccc(F)cc3)CC1)[C@H]2O`, the outcome was inactive.
Take `Cc1oc(-c2ccccc2)nc1CCOc1cccc2c1ccn2CCC(=O)O`: the result was inactive.
For the compound `CCNc1cccc(C)c1`, the result was inactive.
As to `CC(=O)C(C)=CC1C(C)=CCCC1(C)C` (stereo not given), the outcome was inactive.
`CCOC(=O)CCC(=O)OCC`: the outcome was inactive.
`Cc1cccc([N+](=O)[O-])c1C`: the result was inactive.
For `Clc1cc(Cl)c(Cl)cc1Cl`, the result was inactive.
